Experimental data taken from PubChem BioAssay (NCI).
The panel holds about 79,000 compounds, 15% with a hit somewhere; the sample as a whole holds those more often. Activity calls are given as the source filed them. Cut-off read from the data, not from the text of the source: active = growth inhibition above about 70%; inactive = the rest.

Experiments:
[1] = NCI Yeast Anticancer Drug Screen. Data for the rad50 strain (AID 155);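 note: 0% = growth of vehicle-only cultures of the same strain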; conditions: S. cerevisiae rad50 strain growth inhibition; at 50.0 µM; stronger effect = higher value
How it was run: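 Inhibition values express reduced yeast growth in compound-treated cultures relative to vehicle-treated controls.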

[2] = NCI Yeast Anticancer Drug Screen. Data for the sgs1 mgt1 strain (AID 161);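 note: 0% = growth of cultures given vehicle only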; conditions: S. cerevisiae sgs1 mgt1 strain, at 50.0 µM, stronger effect = higher value
How it was run: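 Inhibition of yeast growth, normalised to vehicle-treated controls, is reported for a strain bearing genetic alterations in DNA damage repair.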

[3] = NCI Yeast Anticancer Drug Screen. Data for the cln2 rad14 strain (AID 165);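 note: 0% = growth equal to vehicle treated cultures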; conditions: S. cerevisiae cln2 rad14 strain, at 50.0 µM, stronger effect = higher value
How it was run: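 Test compounds were added to cln2 rad14 yeast cultures; inhibition of growth was then determined by comparison with vehicle treatment.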

[4] = NCI Yeast Anticancer Drug Screen. Data for the bub3 strain (AID 167); conditions: S. cerevisiae bub3 mutant strain, at 50.0 µM, stronger effect = higher value
How it was run: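 Steps: expose the mutant yeast strain to compound; grow alongside vehicle-treated cultures; measure growth; express inhibition against the vehicle cultures.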

[5] = NCI Yeast Anticancer Drug Screen. Data for the mlh1 rad18 strain (AID 175); conditions: S. cerevisiae mlh1 rad18 strain growth inhibition; at 50.0 µM; stronger effect = higher value
How it was run: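 Inhibition values reflect reduced growth of mutant yeast versus vehicle-treated controls following compound exposure; the mutations affect DNA damage repair.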

[6] = NCI Yeast Anticancer Drug Screen. Data for the mec2-1 strain (AID 157); conditions: S. cerevisiae mec2-1 strain, at 50.0 µM, stronger effect = higher value
How it was run: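 Each compound was tested on mec2-1 yeast, a strain altered in DNA damage repair or cell cycle control. Growth inhibition is reported relative to vehicle.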

Measured: growth inhibition

CC1CCCNC1C (stereo not drawn)
inactive: [1] -21% | [2] -11.1% | [3] -29% | [4] -3.25% | [5] 8.25%

C/C(=C1\C(=O)Nc2ccccc21)c1cccnc1
inactive: [1] -8.2% | [2] -9.5% | [3] 11.3% | [4] -10.4% | [5] -7.55%

Nc1nc(-c2ccc(F)cc2)cc(-c2cc(-c3ccc(F)cc3)nc(N)n2)n1
inactive: [1] -17.1% | [2] -20.9% | [3] -2% | [4] -7.15% | [5] 2.15%

COc1cc(C2c3cc4c(cc3OC(N3CCNCC3)C2C)OCO4)cc(OC)c1OC (stereo not drawn)
inactive: [1] -17.5% | [2] -27.8% | [3] -22.7% | [4] -3.6% | [5] -27.5%

O=Cc1ccc2c(c1)CC1(Cc3ccccc3C1)C2
inactive: [1] -3.35% | [2] -10.8% | [3] -7.2% | [4] 9.9% | [5] -30.3%

COc1ccc2[nH]c3c4c(ccc3c2c1)C(=O)C=CC4=O
inactive: [1] 19.8% | [2] 12% | [3] -1.05% | [4] 9.45% | [5] 17.6%

COc1ccc(OC)c(NC(=O)Nc2ccc(I)cc2)c1
inactive: [1] 46.8% | [2] 33.9% | [3] 15.1% | [4] 52.9% | [5] 56%

N#CC(NCCCNC(C#N)c1ccccc1)c1ccccc1 (stereo not drawn)
inactive: [1] -1% | [2] -4.6% | [3] -23.7% | [4] -3.9% | [5] -18.4%

COC(=O)C(=O)C(/C=N/C(=S)Nc1ccc(S(=O)(=O)Nc2nccs2)cc1)=C(\O)c1c(C)[nH]c2ccccc12
inactive: [1] 39.1% | [2] 35% | [3] 5.2% | [4] 35.9% | [5] 29.8%

O=C(Cc1ccccc1)Nc1ccc(Br)cc1
inactive: [1] 6.15% | [2] 15.5% | [3] -16.1% | [4] 13.7% | [5] 8.55%

NCCCOCCN1CCN(c2ccccc2)CC1
inactive: [1] -0.75% | [2] 0.75% | [3] -39.5% | [4] 2.95% | [5] 7.25%

OCCCc1ccccc1
inactive: [1] -0.1% | [2] -2.55% | [3] -13.2% | [4] 3.25% | [5] -3.7%

Clc1ccc(/C=C/c2ccc3ccccc3n2)cc1
inactive: [1] -2.65% | [2] -13% | [3] -28.3% | [4] -14% | [5] 12%

CCOC(=O)c1ccc(NCc2cccc([N+](=O)[O-])c2)cc1
active: [4] 73.8%
inactive: [1] 10.2% | [2] 10.4% | [3] 0.45% | [5] 31.6%

COC(=O)c1c(-c2ccc3c(c2)OCO3)cn(C)c1C
inactive: [1] 5.7% | [2] 24.6% | [3] -5.25% | [4] 7.55% | [5] 11.6%

CCCCCCCCCSc1nc2ccccc2s1
inactive: [1] 12.8% | [2] 18.2% | [3] 5.45% | [4] 14.5% | [5] -10.1%

O=C1NC(=O)c2ccc(Br)c3cccc1c23
inactive: [1] 17.9% | [2] 16.1% | [3] 21.6% | [4] 19.9% | [5] 1.75%

CCOC(=O)C12CCC(=O)CC1(O)CCC1(C2)OCCCO1 (stereo not drawn)
inactive: [6] -15.9% | [2] -17.9% | [3] -21.8% | [4] 10.9% | [5] 3.85%

O=C(O)C1CCCCN1/N=C/c1cccc([N+](=O)[O-])c1 (stereo not drawn)
inactive: [6] 11.9% | [3] 1.3% | [4] 26.9% | [5] 11.9%

Cc1c(Cl)ccc2c1NC(=O)C2(O)CC(=O)c1ccc(Cl)cc1Cl (stereo not drawn)
inactive: [6] 18.7% | [2] 0.1% | [3] -13.5% | [5] 23.4%
